# Data as given in PubChem BioAssay (Tox21).
# Unmarked numbers belong to inactive results. Results filed as inconclusive are left out. Entries that show only a call come without a potency. Calls of active or inactive are those of the source. Unless noted, calls come from the whole dose curve; as a rule, active = well fitted curve in the direction sought with a large enough effect in the repeat runs; inconclusive = weak or mixed curves; inactive = no such curve, though single readings can be large; an effect the other way counts as inactive or inconclusive.
# What was measured:
# [1] = target: Thyrotropin receptor (Homo sapiens) (UniProt P16473); assay: qHTS assay to identify small molecule agonists of the thyroid stimulating hormone receptor (TSHR) signaling pathway (AID 1224843; calls by dose curve; note: nearly all actives have a fitted effect of over 45% in size; note: potency is the fitted concentration of half-maximal effect)
# Chain of Thyrotropin receptor (Homo sapiens) (P16473 whole entry, looked up): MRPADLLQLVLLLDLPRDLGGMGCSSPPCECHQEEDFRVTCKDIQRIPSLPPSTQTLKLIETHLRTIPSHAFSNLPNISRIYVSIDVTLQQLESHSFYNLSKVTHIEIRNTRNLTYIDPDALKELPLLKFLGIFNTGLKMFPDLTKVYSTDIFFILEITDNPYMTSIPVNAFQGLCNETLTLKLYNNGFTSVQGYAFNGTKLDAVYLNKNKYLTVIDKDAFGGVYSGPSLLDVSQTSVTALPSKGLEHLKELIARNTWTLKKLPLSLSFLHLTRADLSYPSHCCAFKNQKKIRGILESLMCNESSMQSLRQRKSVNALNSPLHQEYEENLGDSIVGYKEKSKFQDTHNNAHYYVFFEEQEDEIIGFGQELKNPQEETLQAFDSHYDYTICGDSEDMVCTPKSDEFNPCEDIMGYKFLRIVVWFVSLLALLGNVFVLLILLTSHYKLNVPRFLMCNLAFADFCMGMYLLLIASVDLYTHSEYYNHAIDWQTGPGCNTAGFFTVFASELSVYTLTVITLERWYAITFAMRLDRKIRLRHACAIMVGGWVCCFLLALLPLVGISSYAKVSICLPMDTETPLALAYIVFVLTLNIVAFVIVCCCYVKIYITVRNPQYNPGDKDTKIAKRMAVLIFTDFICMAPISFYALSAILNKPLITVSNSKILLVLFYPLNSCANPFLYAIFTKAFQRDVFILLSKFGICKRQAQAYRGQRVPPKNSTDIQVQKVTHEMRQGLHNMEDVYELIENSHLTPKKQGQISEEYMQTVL
# Outline: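 Agonist activity read as cAMP rise via d2/cryptate HTRF competition, 1 h room-temperature detection, in HEK293 cells expressing TSHR. Fifteen-point titrations, each run in triplicate, with a 30 min room-temperature incubation beforehand.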
# [2] = qHTS assay to identify small molecule agonists of the hypoxia (HIF-1) signaling pathway - cell viability counter screen (AID 1224844; calls by dose curve; note: nearly all actives have a fitted effect of over 50% in size)
# Outline: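 Cytotoxicity measured by CellTiter-Glo ATP luminescence in the wells also read for beta-lactamase signal. Cells were HRE-bla ME-180 (2,000/well, 0.5% dialyzed FBS), exposed to compounds for 17 h at 37C.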
# [3] = qHTS assay to identify small molecule agonists of the hypoxia (HIF-1) signaling pathway (AID 1224846; active = well fitted activation curve with a large enough effect in the signal ratio in the repeat runs, not every such curve was filed as active; the % refers to the signal ratio)
# Outline: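 Compounds added to ME-180 cells carrying hypoxia-response-element beta-lactamase reporter (0.5% dialyzed FBS, 5 h preplating), 17 h at 37C; agonist activity detected by CCF4-AM B/G FRET read-out.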
# [4] = qHTS assay to identify small molecule agonists of H2AX - cell viability counter screen (AID 1224847; calls by dose curve; note: nearly all actives have a fitted effect of over 30% in size; note: potency is the fitted concentration of half-maximal effect; for activity change, negative = cytotoxicity: top concentration of the series differs between compounds)
# Outline: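 Quantitative HTS viability measurement: CHO-K1 wild-type cells in serum (10% FBS) medium, short 3 hr drug exposure at 37C with 0.76% DMSO, CellTiter-Glo luminescent detection.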
# [5] = qHTS assay to identify small molecule antagonists of the estrogen related receptor (ERR) signaling pathway from Tox21 library (AID 1224848); note: nearly all actives have a fitted effect of over 50% in size
# Outline: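 Luciferase luminescence (ONE-Glo, 30 min room temperature) was the read-out. Cells of the NTP-supplied ERR line, 2,000 per well, were given 6 h at 37 C before compound addition in DMSO and 18 h exposure at 37 C.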
# [6] = qHTS assay to identify small molecule agonists of the estrogen related receptor (ERR) signaling pathway from Tox21 library (AID 1224849; calls by dose curve; note: nearly all actives have a fitted effect of over 15% in size); conditions: ERR reporter cell line, ONE-Glo luciferase, 18 h; at 92.4 µM (top of the series) unless noted
# Outline: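 Luminescent agonist read-out (One-Glo, 30-minute room-temperature incubation) following 18-hour compound treatment at 37 C of the ERR cell line, which had been plated 6 hours before dosing.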
# [7] = qHTS RealTime-Glo MT Cell Viability Assay in HepG2 cells - 24 hour (AID 1224867); note: nearly all actives have a fitted effect of over 50% in size
# Outline: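 Luminescence read-out: viable HepG2 cells reduce a prosubstrate to a NanoLuc substrate, giving a signal proportional to live cell number. Reads taken at 0, 8, 16, 24, 32 and 40 h of compound exposure at 37 C.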
# [8] = qHTS RealTime-Glo MT Cell Viability Assay in HEK293 cells - 32 hour (AID 1224868); note: nearly all actives have a fitted effect of over 50% in size; note: potency is the fitted concentration of half-maximal effect; for activity change, negative = cytotoxic: top concentration of the series differs between compounds
# Outline: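 Nonlytic real-time viability readout: viable cells convert prosubstrate to NanoLuc substrate, giving luminescence proportional to live cell number. HEK293, 600 cells/well, compound added after 5 h, continuous culture at 37 C.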
# [9] = A CellTox Green Cytotoxicity Assay to monitor cytotoxicity in HEK293 cells - 0 hour (AID 1224869); note: nearly all actives have a fitted effect of over 50% in size
# Outline: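 Fluorescence from a DNA-binding dye excluded by viable cells was measured repeatedly in the same HEK293 wells (600 cells/well) during continuous compound exposure at 37 C. Each assay gives one read point: 0, 8, 16, 24, 32 or 40 h.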
# [10] = qHTS assay to identify small molecule agonists of H2AX (AID 1224845; active = well fitted activation curve with a large enough effect in the signal ratio in the repeat runs, not every such curve was filed as active; the % refers to the signal ratio)
# Outline: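 Phospho-H2AX Ser139 measured by HTRF (ex 320 nm; em 665 and 620 nm) after 24 hr antibody incubation. Compounds, 15 concentrations, 0.76% DMSO, were applied to CHO-K1 cells for 3hr at 37C before lysis.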
compound,measurement,setting,value
CC(=C(CCOC(=O)C(C)C)SSC(CCOC(=O)C(C)C)=C(C)N(C=O)Cc1cnc(C)nc1N)N(C=O)Cc1cnc(C)nc1N,Potency,[1],inactive
same,outcome,[2],inactive
same,outcome,[3],inactive
same,Potency,[4],inactive
same,Potency,[5],inactive
same,"activity change, positive = activation",[6],0.537% [at 42.5 µM]
same,outcome,[7],inactive
same,Potency,[8],inactive
same,outcome,[9],inactive
O=P(O)(O)OP(=O)(O)O,Potency,[1],inactive
same,outcome,[2],inactive
same,outcome,[10],inactive
same,Potency,[4],inactive
same,outcome,[7],inactive
same,Potency,[8],inactive
same,outcome,[9],inactive
O=S(=O)(O)CCN1CCN(CCO)CC1,Potency,[1],inactive
same,outcome,[2],inactive
same,outcome,[3],inactive
same,Potency,[4],inactive
same,Potency,[5],inactive
same,"activity change, positive = activation",[6],9.7%
same,outcome,[7],inactive
same,Potency,[8],inactive
same,outcome,[9],inactive
CC1(CO)CN(c2ccccc2)NC1=O (stereo unspecified),Potency,[1],inactive
same,outcome,[2],inactive
same,outcome,[3],inactive
same,Potency,[4],inactive
same,outcome,[7],inactive
same,Potency,[8],inactive
same,outcome,[9],inactive
c1ccc2c(c1)ccc1c3ccccc3ccc21,Potency,[1],inactive
same,outcome,[2],inactive
same,outcome,[3],inactive
same,Potency,[4],inactive
same,outcome,[7],inactive
same,Potency,[8],inactive
same,outcome,[9],inactive
CCC(CC)CO,Potency,[1],inactive
same,outcome,[2],inactive
same,outcome,[3],inactive
same,Potency,[4],inactive
same,outcome,[7],inactive
same,Potency,[8],inactive
same,outcome,[9],inactive
CC(C(=O)O)c1ccc2c(c1)CC(=O)c1ccccc1S2 (stereo unspecified),Potency,[1],inactive
same,outcome,[2],inactive
same,Potency,[4],inactive
same,Potency,[5],inactive
same,"activity change, positive = activation",[6],4.13% [at 42.5 µM]
same,outcome,[7],inactive
same,Potency,[8],inactive
same,outcome,[9],inactive
Cc1cc(NC(=O)C2=C(O)c3ccccc3S(=O)(=O)N2C)no1,Potency,[1],inactive
same,outcome,[2],inactive
same,Potency,[4],inactive
same,outcome,[7],inactive
same,Potency,[8],inactive
same,outcome,[9],inactive
Cc1cc(C(C)(C)C)c(O)c(C)c1CC1=NCCN1,Potency,[1],inactive
same,outcome,[2],inactive
same,Potency,[4],inactive
same,outcome,[7],inactive
same,Potency,[8],inactive
same,outcome,[9],inactive
CCCCCCOc1ccccc1C(N)=O,Potency,[1],inactive
same,outcome,[10],inactive
same,outcome,[3],inactive
same,Potency,[4],inactive
same,outcome,[7],inactive
same,Potency,[8],16.9 µM (active)
same,outcome,[9],inactive
O=C(O)C(=O)Cc1ccccc1,Potency,[1],30.6 µM (active)
same,outcome,[2],inactive
same,outcome,[3],inactive
same,Potency,[4],inactive
same,outcome,[7],inactive
same,Potency,[8],inactive
same,outcome,[9],inactive
CCN1CCc2nc(N)oc2CC1,Potency,[1],inactive
same,outcome,[2],inactive
same,Potency,[4],inactive
same,outcome,[7],inactive
same,Potency,[8],inactive
same,outcome,[9],inactive
COc1ccc(C2CNC(=O)C2)cc1OC1CCCC1 (stereo unspecified),Potency,[1],inactive
same,outcome,[2],inactive
same,Potency,[4],inactive
same,Potency,[5],inactive
same,"activity change, positive = activation",[6],-4.57% [at 42.5 µM]
same,outcome,[7],inactive
same,Potency,[8],inactive
same,outcome,[9],inactive
O=C(/N=N/C(=O)OCc1ccccc1)OCc1ccccc1,Potency,[1],24.3 µM (active)
same,outcome,[2],inactive
same,outcome,[3],inactive
same,Potency,[4],inactive
same,outcome,[7],inactive
same,Potency,[8],inactive
same,outcome,[9],inactive
CCCCCCCCCC(C)=O,Potency,[1],inactive
same,outcome,[2],inactive
same,outcome,[3],inactive
same,Potency,[4],inactive
same,outcome,[7],inactive
same,Potency,[8],inactive
same,outcome,[9],inactive
CCCCNC1CC(C)(C)NC(C)(C)C1,Potency,[1],inactive
same,outcome,[2],inactive
same,outcome,[3],inactive
same,Potency,[5],inactive
same,"activity change, positive = activation",[6],8.08%
same,outcome,[7],inactive
same,Potency,[8],inactive
same,outcome,[9],inactive
CCCCCCN,Potency,[1],inactive
same,outcome,[2],inactive
same,Potency,[4],inactive
same,outcome,[7],inactive
same,Potency,[8],inactive
same,outcome,[9],inactive
O=C(NCC(O)CO)c1c(I)c(C(=O)NCC(O)CO)c(I)c(N(CCO)C(=O)CO)c1I (stereo unspecified),Potency,[1],inactive
same,outcome,[2],inactive
same,Potency,[4],inactive
same,Potency,[5],inactive
same,"activity change, positive = activation",[6],5.02% [at 42.5 µM]
same,outcome,[7],inactive
same,Potency,[8],inactive
same,outcome,[9],inactive
N[C@@H](COP(=O)(O)O)C(=O)O,activation,[1],7.34% [at 19 µM]
same,"activity change, negative = cytotoxicity",[2],-1.64% [at 15.8 µM]
same,"activity change, negative = cytotoxicity",[4],-1.2% [at 31.6 µM]
same,"activity change, negative = cytotoxicity",[7],0.52% [at 15.8 µM]
same,"activity change, negative = cytotoxic",[8],2.67% [at 15.8 µM]
same,cytotoxicity,[9],-3.53% [at 15.8 µM]
O=C(CCN1CCN(CCO)CC1)N1c2ccccc2Sc2ccc(C(F)(F)F)cc21,Potency,[1],inactive
same,outcome,[2],inactive
same,outcome,[3],inactive
same,Potency,[4],inactive
same,outcome,[7],inactive
same,Potency,[8],inactive
same,outcome,[9],inactive
CCCC/C=C/C=C\C=O,Potency,[1],inactive
same,outcome,[10],inactive
same,outcome,[3],inactive
same,Potency,[4],1.6 µM (active)
same,outcome,[7],inactive
same,Potency,[8],inactive
same,outcome,[9],inactive
Cc1cc2cc3c(C)cc(=O)oc3c(C)c2o1,Potency,[1],inactive
same,outcome,[2],inactive
same,Potency,[4],inactive
same,Potency,[5],inactive
same,"activity change, positive = activation",[6],7.29% [at 42.5 µM]
same,outcome,[7],inactive
same,Potency,[8],inactive
same,outcome,[9],inactive
NS(=O)(=O)c1cc2c(cc1Cl)CN(C1CCCCC1)C2=O,Potency,[1],inactive
same,outcome,[2],inactive
same,outcome,[3],inactive
same,Potency,[4],inactive
same,outcome,[7],inactive
same,Potency,[8],9.52 µM (active)
same,outcome,[9],inactive
COc1ccc2c(c1)C(=O)N(CCc1ccc(S(=O)(=O)NC(=O)NC3CCCCC3)cc1)C(=O)C2(C)C,Potency,[1],inactive
same,outcome,[3],inactive
same,Potency,[4],inactive
same,outcome,[7],inactive
same,Potency,[8],inactive
same,outcome,[9],inactive
N[C@@H](CCC(=O)Nc1ccc([N+](=O)[O-])cc1)C(=O)O,Potency,[1],inactive
same,outcome,[2],inactive
same,Potency,[4],inactive
same,Potency,[5],inactive
same,"activity change, positive = activation",[6],-15.8%
same,outcome,[7],inactive
same,Potency,[8],inactive
same,outcome,[9],inactive
CC(C)=O,Potency,[1],inactive
same,outcome,[2],inactive
same,outcome,[3],inactive
same,Potency,[4],inactive
same,outcome,[7],inactive
same,Potency,[8],inactive
same,outcome,[9],inactive
